The supplement of paper PMC10338343
± gives the standard deviation.

Test system: MILI (PIWIL2) piRISC loaded with piRNA #1 (26 nt)
Assay: pre-steady-state target cleavage rate (min^-1); guide: piRNA #1 5'p-UGAGGUAGUAGGUUGUAUAGUAUCCA; MIWI and MILI are mouse PIWI proteins and EfPiwi is from a freshwater sponge; tags in brackets are library labels; higher = faster piRNA-guided slicing of the target
Conditions: auxiliary factor: 500 nM mouse GTSF1
In short: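 In Cleave-'n-Seq, a transcribed, DNA-blocked target RNA library (0.1 nM) was combined with 1 nM active affinity-purified piRISC bearing one synthetic guide, with or without 500 nM GTSF1 partner protein. Reactions ran in HEPES–potassium acetate buffer at 33 °C for 0–8 or 0–960 min. Uncleaved targets were sequenced and normalised to depth and to weakly complementary targets, three trials were pooled, and k3 was capped at 0.0001 min^-1. The pre-steady-state cleavage rate was obtained by fitting a burst-and-steady-state model.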

| Sequence | pre-steady-state target cleavage rate |
| --- | --- |
| GGAGACCUAUGAAUACAACCUACUCCCUCA | 0.00391 ± 0.0022 |
| GGAGACCUUACUAAUGAACCUACUACCUCA | 0.00805 ± 0.0017 |
| GGAGACCUAUGAUAUGAACCUACUACACUCA | < 0.0001 |
| GGAGACCAUAGUAUACAACCUACAACCUCA | 0.129 ± 0.017 |
| GGAGACCUAUGAUAUGUUCAUACUACCUCA | < 0.0001 |
| GGAGACCAUACUAUACAAGCUACAACCUCA | 0.212 ± 0.022 |
| GGAGACCUAACUAAACAACGUACUACCUCA | 0.00971 ± 0.005 |
| GGAGACCAUACUAUACAACCUAACUACCUCA | 0.0248 ± 0.0049 |
| GGAGACCUAUGAAAACAACCUACUUCCUCA | 0.00368 ± 0.002 |
| GGAGACCUAUGAUUUACAACCUACUACCUCA | 0.00564 ± 0.003 |
| GGAGACCUAACUAUUCAACGUACUACCUCA | 0.0113 ± 0.0053 |
| GGAGACCUAUGAUAACAAACUACUACCUCA | 0.0114 ± 0.0029 |
| GGAGACCUUACUAAACAUCCUACUACCUCA | 0.208 ± 0.017 |
| GGAGACCUAUGAAUACAACCUACUAGCCUCA | 0.00742 ± 0.0038 |
| GGAGAGGAAACUAUACAACCUACUACCUCA | 0.222 ± 0.026 |
| GGAGACCUAUGUAUACAUCCUACUUCCUCA | 0.0795 ± 0.013 |
| GGAGACCUAUGAAUACAUGCUACUACCUCA | 0.00268 ± 0.0026 |
| GGAGACCAUACUAUACAACCUACUCACCUCA | 0.169 ± 0.015 |
| GGAGACCUAUCUAUACAAGCUACAACCUCA | 0.169 ± 0.015 |
| GGAGACCUAUGAUAUGUACCUUCAACCUCA | < 0.0001 |

| Sequence | pre-steady-state target cleavage rate |
| --- | --- |
| GGAGACCUAACUAUAGAACCUACUACCUCA | 0.131 ± 0.021 |
| GGAGACCUAUGAUAACAAGCUACUACCUCA | 0.0133 ± 0.0028 |
| GGAGAGGAUACUAUAAACCUACUACCUCA | 0.0203 ± 0.0036 |
| GGAGACCAAACUAUACAACCUACUACGUCA | 0.042 ± 0.015 |
| GGAGACCUAUGUAUACUUGCUACUACCUCA | 0.00505 ± 0.0014 |
| GGAGACCUAACUUAUACAACCUACUACCUCA | 0.0771 ± 0.019 |
| GGAGACCUAUCUAUAGUUCCUACUACCUCA | 0.0473 ± 0.012 |
| GGAGACCUUACUAUACUAGCUACUACCUCA | 0.171 ± 0.012 |
| GGAGACCUAUGAUAUCAAACUACUACCUCA | 0.00495 ± 0.0026 |
| GGAGACCUAUGUAUUCAACCUACUAGCUCA | 0.0092 ± 0.0033 |
| GGAGACGAUAGUAUACAACCUUCUACCUCA | 0.00961 ± 0.003 |
| GGAGACCUAUGAUAUGUACCUACUACCCA | < 0.0001 |
| GGAGACCUAUGAUAUGUACCUACUACCCCA | < 0.0001 |
| GGAGACCUAUGAUUACAAGCUACAACCUCA | 0.0159 ± 0.0045 |
| GGAGACCUAUGUAUACAACCUAUUACCUCA | 0.0697 ± 0.0079 |
| GGAGUGGAUACUUAACAACCUACUACCUCA | 0.157 ± 0.0088 |
| GGAGACCUAUGUAUACAACCUACUUCCUGA | 0.00819 ± 0.0021 |
| GGAGACCUAUGUAUAGAACCUACUACGUCA | 0.015 ± 0.0034 |
| GGAGACCUAUGAUAUGUACCAACAACCUCA | < 0.0001 |
| GGAGACCUAUCUAUUCUACCUACUACCUCA | 0.0569 ± 0.0086 |
